# Measured values as given in the OligoGym collection.
# Molecular target: INO80C
# Experiment: pooled miR-30 sensor sort-seq; sequence = guide strand
# Details: shRNA
# Further: reference of the scale not given here.
row,Sequence,sensor-assay potency score (higher = more potent)
1,TATAATTTAATTCAGCAGGAAA,-1.3
2,TTCAATGGTGCTGAACCGCAGT,-0.122
3,TTTACTTGAGGCAACAACTGAA,0.108
4,TTGGAGGGAAAACACACACTAA,-1.27
5,TTGCTGTTCCGGACTATTCCGG,-0.701
6,TGTAGTTGGCAAGCAGACCTGA,-0.0597
7,TTACTTGAGGCAACAACTGAAG,-0.863
8,ATTTGTTTCAGGTTCTTCCAGG,-0.776
9,TACTGAAGTAGTTAGGATCGTT,0.332
10,TTCTGTTCTTCTTGCCAGCTAC,-0.723
11,TGAAACATCAGAATACTTCTTA,1.15
12,TTTTGAAACAGCTTTCCACTTC,0.164

# Molecular target: INPP5F
# Experiment: as above
# Details: shRNA
row,Sequence,sensor-assay potency score (higher = more potent)
1,TTAGTGTCTGAACATTCTCAAA,-1.6
2,TTCATTTGAAACTTGATTGGTC,0.857
3,TTCACTTCTGTCCAGCCGCGGT,-1.35
4,TTGCTTGGTGATCTGCAGCATC,-0.92
5,TACCAAGTTAATAATAACCTGT,-0.241
6,TTACTTTATCAACTTCATCATC,-1.34
7,TTGGGTAATACTAGCAACCTGG,-0.472
8,TTCGTTTATAGCGCATTCCTGC,-0.611
9,TTCCTTTTCACTTCTGTCCAGC,-0.59
